SARS PLpro yeast – qHTS of Yeast-based Assay for SARS-CoV PLP; S. cerevisiae expressing SARS-CoV PLpro, growth rescue; Potency, µM (highest dose often 32.9 µM), for inactives: top-dose activity, positive = growth rescue, usual class: activators; 330,000 tested, 0.19% active; AID 485353, 2010; calls by dose curve; further: potency means the concentration at half of the fitted maximal effect; 0% is about no effect; nearly all actives have a fitted effect of over 55% in size
Pf growth 96h – Primary qHTS for delayed death inhibitors of the malarial parasite plastid, 96 hour incubation | P. falciparum luciferase reporter growth, 96 h | Potency, µM (titrated, usually from 28.7 µM), for the others: at the top dose activity change, negative = inhibition, hits mostly inhibitors | 320,000 tested, 6.9% active; further: potency means the concentration at half of the fitted maximal effect; on the % scale 0 is the no-effect control and ±100 the full control effect
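96 h incubation, 37 C, 5% CO2, of luciferase-reporter P. falciparum-infected RBCs (2% hematocrit, 0.05% parasitemia final) with test compounds; endpoint luminescence.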
Pf growth 48h – Primary qHTS for delayed death inhibitors of the malarial parasite plastid, 48 hour incubation. P. falciparum luciferase growth in erythrocytes, 48 h. Potency, µM (top dose mostly 28.7 µM), for inactives: at the highest dose activity change, negative = inhibition, hits mostly inhibitors. 310,000 tested, 5.9% active. AID 504832, 2011; further: potency means the concentration at half of the fitted maximal effect; on the % scale 0 is the no-effect control and ±100 the full control effect
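Luciferase-expressing P. falciparum in infected erythrocytes (2% hematocrit, 0.1% parasitemia final) in RPMI 1640/0.5% Albumax were exposed to compound for 48 hours at 37 C, 5% CO2; growth read as luminescence.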
Sm TGR block – qHTS Assay for the Inhibitors of Schistosoma Mansoni Peroxiredoxins. Schistosoma mansoni thioredoxin glutathione reductase (TGR), Q962Y6. purified TGR, DTNB reduction, TNB absorbance 405 nm. Potency, µM (doses to about 114 µM), inactives show at the highest dose activity change, negative = inhibition, most hits filed as inhibitors. 360,000 tested, 3% active; further: potency means the concentration at half of the fitted maximal effect; on the % scale 0 is the no-effect control and ±100 the full control effect; nearly all actives have a fitted effect of over 60% in size
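First, TGR (20 nM dispensed) and NADPH were mixed with compound. Second, a 15 min room-temperature incubation followed. Third, further NADPH and then DTNB were added to start the reaction. Finally, TNB absorbance was monitored kinetically.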
HCV inhibitor – qHTS Assay for Inhibitors of Hepatitis C Virus (HCV) | Potency, µM (highest dose often 41.8 µM), without a hit: at the highest dose activity change, negative = inhibition, hits mostly inhibitors | Huh7.5.1 HCVcc-Cre infection, luciferase reporter, 44 h | 340,000 tested, 3.4% active | AID 651820, 2012; further: potency means the concentration at half of the fitted maximal effect; on the % scale 0 is the no-effect control and ±100 the full control effect
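Compounds are dispensed onto cells plated 4 h earlier at 1,000 per well, with HCVcc-Cre virus (about 0.5 moi) added next. Following 44 h of culture, luminescent signal is measured for 15 sec after 15 min with substrate at room temperature.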
HCMV antiviral – qHTS Assay for inhibitors of the human cytomegalovirus (HCMV); HFF cells, HCMV-luciferase reporter, 72 h; hits give low values; activity change, negative = inhibition, % at 57.5 µM; 410,000 tested, 4.5% active; AID 1259415, 2018; in the data active means activity change below about -60%; inconclusive means no clear call, values can overlap the other calls; inactive means above about -39%; further: on the % scale 0 is the no-effect control and ±100 the full control effect
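Two compound doses tested in HFFs infected with HCMV-luciferase, MOI 1 PFU/cell, 72 h at 37C. Lysate luminescence read with OneGlo; data normalized against buffer-only and 10uM Salinomycin inhibitor controls.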
Active calls of the source: *; ? = inconclusive; . = no result given. Hits are enriched below; roughly 15% of the tested compounds scored in any of these assays. Unless noted, the call rests on the fitted dose curve; in most records, active means well fitted curve in the direction sought with a large enough effect; inconclusive means small, poorly fitted or top-dose-only effect, or another doubt; inactive means no such curve, though single readings can be large; an effect the other way counts as inactive or inconclusive.

SMILES | SARS PLpro yeast | Pf growth 96h | Pf growth 48h | Sm TGR block | HCV inhibitor | HCMV antiviral
O=C(CN1C(=O)COc2ccccc21)N(Cc1cccnc1)Cc1cccc(F)c1 | -3.8% | -3.9% | ? | -1.9% | -3.0% | 48.4
Cc1nn(-c2ccccc2)c(C)c1/C=N/NC(=O)c1cc(C(C)(C)C)[nH]n1 | 1.5% | ? | ? | 1.9% | ? | 9.0
CC1CC(C)CN(CCCn2c(=S)[nH]c3ccccc3c2=O)C1 (stereo not given) | 1.8% | 9.1% | . | 8.2% | -12.4% | 4.9
O=C(/C=C/c1ccco1)Nc1scc(-c2ccccc2)c1C(=O)O | -2.8% | 213.4% | ? | 8.91µM* | 18.4% | 15.0
CCOc1ccccc1OCCCC(=O)Nc1sccc1C(N)=O | -1.2% | ? | 11.7µM* | -2.2% | ? | -61.1*
Cc1ccc(S(=O)(=O)N2CCCCC2)cc1NC(=O)CSc1ncnc2ccccc12 | -12.0% | 0.0% | -84.3% | -0.3% | ? | -70.9*
COc1cc(C(=O)Nc2ccc3c(c2)N(C(=O)CN2CCN(C)CC2)c2ccccc2CC3)cc(OC)c1OC | -0.6% | ? | 13.1µM* | -0.2% | ? | 25.1
CCc1ccc(NC(=O)c2ccc(F)c(S(=O)(=O)N3CCN(c4cc(C)ccc4C)CC3)c2)cc1 | . | . | . | -1.1% | . | ?
O=C(CCl)Nc1c2c(nn1-c1ccccc1)CSC2 | -3.2% | 2.94µM* | 4.15µM* | 10µM* | ? | ?

Compound activity (PubChem)
